We go through seven compounds from PubChem BioAssay (EPA / NIEHS).

Activity calls are given as the source filed them. How the source made its calls: active means hit-call score of the fitted dose curve at least 0.9, where 1 is the maximum; inactive means score below 0.9.

The nature of assay [1]: ATG_GRE_CIS: Attagene CIS-FACTORIAL HepG2 Assay for human Glucocorticoid Response Elements (GRE) (AID 2282947). The conditions noted are these: HepG2 GRE cis-reporter, Attagene multiplex mRNA; actives raise or lower the signal. In a few lines:
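Cells (HepG2) bearing transfected cis-promoter reporter transcription units were treated with chemical for 24 hours. Reporter mRNA was measured via RT-PCR with capillary electrophoresis, and activity was fitted in both directions relative to DMSO.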

Assay [2] is described as follows: ATG_ISRE_CIS: Attagene CIS-FACTORIAL HepG2 Assay for human Interferon Regulatory Factor 1 (IRF1) binding to an Interferon-Stimulated Response Element (ISRE) (AID 2282948). The conditions noted are these: HepG2 ISRE cis-reporter (Attagene), mRNA transcription readout; actives raise or lower the signal. In a few lines: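 Endogenous transcription factor activity read as reporter transcript abundance via RT-PCR and capillary electrophoresis. HepG2 cells transiently transfected, 24 h chemical exposure. Gain or loss fitted against DMSO baseline.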

Assay [3] addresses Hypoxia-inducible factor 1-alpha (Homo sapiens) (UniProt Q16665). The assay is described as follows: ATG_HIF1a_CIS: Attagene CIS-FACTORIAL HepG2 Assay for human Hypoxia Inducible Factor 1 (HIF1A) (AID 2282951). The conditions noted are these: HepG2 Attagene cis-factorial HIF1a reporter transcription; actives raise or lower the signal. In a few lines:
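HepG2, transient cis-reporter library, 24 h dosing. RNA → RT (oligo dT) → PCR → 6-FAM primer extension → HpaI → CE. Bidirectional curve fit vs DMSO.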

A short description of assay [4]: ATG_MRE_CIS: Attagene CIS-FACTORIAL HepG2 Assay for human Metal Responsive Element (MRE) (AID 2282954). The conditions noted are these: HepG2 MRE cis-reporter transcription, Attagene multiplex; actives raise or lower the signal. In a few lines:
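Cells were transfected with cis-promoter reporter transcription units, then dosed for 24 h. RNA was reverse-transcribed, amplified, fluorescently labelled and resolved by capillary electrophoresis, and activity was fitted in both directions relative to DMSO.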

Assay [5] is described as follows: ATG_PBREM_CIS: Attagene CIS-FACTORIAL HepG2 Assay for human Phenobarbital-responsive Enhancer Module (PBREM) (AID 2282955). The conditions noted are these: HepG2 PBREM cis-reporter, Attagene multiplexed transcription; actives raise or lower the signal. In a few lines: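 HepG2, transient MRTU transfection, 24 h dosing; RNA → oligo(dT) RT → PCR → 6-FAM extension → HpaI → CE. Bidirectional fit vs DMSO.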

A short description of assay [6]: ATG_PXRE_CIS: Attagene CIS-FACTORIAL HepG2 Assay for human Pregnane X Receptor Element (PXRE) (AID 2282957). The conditions noted are these: HepG2 Attagene CIS-FACTORIAL PXRE reporter, mRNA; actives raise or lower the signal. In outline: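 Endogenous transcription factor activity in HepG2 was gauged through induction of reporter mRNA driven by a cis-regulating promoter element, sampled 24 h post-treatment. Activity was fitted in both directions against DMSO negative control.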

Assay [7] is described as follows: ATG_RORE_CIS: Attagene CIS-FACTORIAL HepG2 Assay for human RAR-related Orphan Receptor Element (RORE) (AID 2282959). The conditions noted are these: HepG2 Attagene cis-factorial RORE reporter, mRNA; actives raise or lower the signal. In a few lines:
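Multiplexed reporter assay measuring mRNA induction from a cis promoter element in transiently transfected HepG2 cells after 24 h treatment. Detection via RT-PCR and capillary electrophoresis fluorescence; DMSO serves as baseline.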

The nature of assay [8]: ATG_Sox_CIS: Attagene CIS-FACTORIAL HepG2 Assay for human SRY-box transcription factor (SOX) (AID 2282960). The conditions noted are these: HepG2 Attagene cis-factorial SOX reporter, mRNA; actives raise or lower the signal. In outline:
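Cells were transfected with reporter constructs under cis-regulatory promoters, then exposed to chemicals for 24 h. Reporter transcripts were quantified by fluorescence after RT-PCR and capillary electrophoresis; activity was fitted in both directions against DMSO.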

Assay [9] has as its target Transcription factor Sp1 (Homo sapiens) (UniProt P08047). Description: ATG_Sp1_CIS: Attagene CIS-FACTORIAL HepG2 Assay for human Specificity Protein 1 (Sp1) (AID 2282961). The conditions noted are these: HepG2 Sp1 cis-reporter transcription, actives raise or lower the signal. In outline: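 Measures mRNA induction of an Sp1-linked reporter in HepG2 cells 24 h post-dosing. Multiplexed reporters read by RT-PCR and capillary electrophoresis; DMSO serves as negative control and baseline.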

The nature of assay [10]: ATG_SREBP_CIS: Attagene CIS-FACTORIAL HepG2 Assay for human Sterol Regulatory Element Binding (SREBP) (AID 2282962). The conditions noted are these: HepG2 Attagene cis-factorial SREBP reporter, mRNA; actives raise or lower the signal. In a few lines: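 Endogenous SREBP activity read as cis-element-driven reporter transcript in transiently transfected HepG2, 24 h post-dosing; quantified via RT-PCR plus capillary electrophoresis of fluorescent fragments. Gain or loss of signal fitted relative to DMSO baseline.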

In assay [11] the target is Signal transducer and activator of transcription 3 (Homo sapiens) (UniProt P40763). Description: ATG_STAT3_CIS: Attagene CIS-FACTORIAL HepG2 Assay for human Signal Transducer and Activator of Transcription 3 (STAT3) (AID 2282963). The conditions noted are these: HepG2, Attagene cis-factorial STAT3 reporter transcription; actives raise or lower the signal. In a few lines:
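HepG2, MRTU-transfected, 24 h dosing. RNA → RT → PCR → FAM label → HpaI → CE. Bidirectional fit vs DMSO.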

Assay [12] is described as follows: ATG_TA_CIS: Attagene CIS-FACTORIAL HepG2 Assay for human TA Basal Promoter (AID 2282964). The conditions noted are these: HepG2 Attagene CIS-factorial TA basal promoter reporter; actives raise or lower the signal. In a few lines:
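Steps: transfect HepG2 with MRTUs; dose 24 h; isolate RNA, DNase-treat, reverse-transcribe; PCR and FAM-label reporter cDNA; digest with HpaI 2h at 37 C; run capillary electrophoresis. Activity fitted both directions against DMSO.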

Assay [13] is described as follows: ATG_TCF_b_cat_CIS: Attagene CIS-FACTORIAL HepG2 Assay for human T-Cell-Factor with beta-catenin (TCF/b-cat) (AID 2282965). The conditions noted are these: HepG2 TCF/beta-catenin cis-reporter transcription, actives raise or lower the signal. In a few lines:
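Using capillary electrophoresis as the read-out, labelled reporter cDNA fragments from transiently transfected HepG2 were sized and quantified. Exposure lasted 24 hours; activity in either direction was referenced to DMSO.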

Assay [14] in a line: ATG_M_32_CIS: Attagene CIS-FACTORIAL HepG2 Assay for M32 Transcription Factor (Internal Marker) (AID 2282949).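 Further: background control marker of the multiplexed CIS panel rather than a real target.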 The conditions noted are these: HepG2 Attagene cis-factorial M32 reporter, mRNA; actives raise or lower the signal. In outline:
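HepG2 transfectants (cis-regulated reporter transcription units) dosed 24 h. Reporter mRNA by RT-PCR plus CE, analysed as gain or loss relative to DMSO.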

Assay [15] can be described thus: ATG_M_06_CIS: Attagene CIS-FACTORIAL HepG2 Assay for M06 Transcription Factor (Internal Marker) (AID 2282950). The conditions noted are these: HepG2 Attagene CIS-FACTORIAL M06 internal marker reporter; actives raise or lower the signal. In a few lines: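 Steps: transfect HepG2 with multiplexed cis-element reporter constructs; dose chemical 24 h; extract RNA with DNase treatment; reverse-transcribe, PCR-amplify, 6-FAM label, HpaI digest; separate fragments by capillary electrophoresis. Activity fitted both directions versus DMSO.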

Assay [16] deals with Hepatocyte nuclear factor 6 (Homo sapiens) (UniProt Q9UBC0). The assay is described as follows: ATG_HNF6_CIS: Attagene CIS-FACTORIAL HepG2 Assay for human Hepatocyte Nuclear Factor 6 (HNF6) (AID 2282952). The conditions noted are these: HepG2 Attagene cis-factorial HNF6 reporter transcription; actives raise or lower the signal. In a few lines:
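Endogenous transcription factor activity in human HepG2 liver cells was captured through cis-regulated reporter constructs. After 24 h treatment, reporter mRNA was measured by RT-PCR with capillary electrophoresis, and activity was fitted in both directions relative to DMSO.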

In assay [17] the target is Heat shock factor protein 1 (Homo sapiens) (UniProt Q00613). The assay is described as follows: ATG_HSE_CIS: Attagene CIS-FACTORIAL HepG2 Assay for human Heat Shock Transcription Factor 1 (HSE) (AID 2282953). The conditions noted are these: HepG2 HSE cis-reporter, Attagene RNA transcription; actives raise or lower the signal. In a few lines:
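Cells were transfected with cis-element-driven reporter constructs, dosed for 24 h, then total RNA was reverse-transcribed and reporter cDNA amplified, FAM-labelled and digested with HpaI. Fragments were resolved by capillary electrophoresis; gain or loss was fitted against DMSO.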

In assay [18] the target is Paired box protein Pax-6 (Homo sapiens) (UniProt P26367). Description: ATG_Pax6_CIS: Attagene CIS-FACTORIAL HepG2 Assay for human Paired Box 6 (PAX6) (AID 2282956). The conditions noted are these: HepG2 CIS-FACTORIAL PAX6 reporter transcription, RNA readout; actives raise or lower the signal. In outline: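 Read-out is reporter transcript level, measured by RT-PCR with fluorescent primer extension and capillary electrophoresis after 24 h dosing of transfected HepG2 cells. Activity in either direction fitted relative to DMSO control.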

Assay [19] can be described thus: ATG_PPRE_CIS: Attagene CIS-FACTORIAL HepG2 Assay for human Peroxisome Proliferator-activated Response Element (PPRE) (AID 2282958). The conditions noted are these: HepG2 PPRE cis-element reporter, Attagene transcription factor profiling; actives raise or lower the signal. In a few lines: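 Transcript-level reporter induction in transfected HepG2 cells after 24 h chemical exposure, quantified by fluorescence from RT-PCR products separated by capillary electrophoresis.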

Sequence of Hypoxia-inducible factor 1-alpha (Homo sapiens) (Q16665 whole entry, looked up): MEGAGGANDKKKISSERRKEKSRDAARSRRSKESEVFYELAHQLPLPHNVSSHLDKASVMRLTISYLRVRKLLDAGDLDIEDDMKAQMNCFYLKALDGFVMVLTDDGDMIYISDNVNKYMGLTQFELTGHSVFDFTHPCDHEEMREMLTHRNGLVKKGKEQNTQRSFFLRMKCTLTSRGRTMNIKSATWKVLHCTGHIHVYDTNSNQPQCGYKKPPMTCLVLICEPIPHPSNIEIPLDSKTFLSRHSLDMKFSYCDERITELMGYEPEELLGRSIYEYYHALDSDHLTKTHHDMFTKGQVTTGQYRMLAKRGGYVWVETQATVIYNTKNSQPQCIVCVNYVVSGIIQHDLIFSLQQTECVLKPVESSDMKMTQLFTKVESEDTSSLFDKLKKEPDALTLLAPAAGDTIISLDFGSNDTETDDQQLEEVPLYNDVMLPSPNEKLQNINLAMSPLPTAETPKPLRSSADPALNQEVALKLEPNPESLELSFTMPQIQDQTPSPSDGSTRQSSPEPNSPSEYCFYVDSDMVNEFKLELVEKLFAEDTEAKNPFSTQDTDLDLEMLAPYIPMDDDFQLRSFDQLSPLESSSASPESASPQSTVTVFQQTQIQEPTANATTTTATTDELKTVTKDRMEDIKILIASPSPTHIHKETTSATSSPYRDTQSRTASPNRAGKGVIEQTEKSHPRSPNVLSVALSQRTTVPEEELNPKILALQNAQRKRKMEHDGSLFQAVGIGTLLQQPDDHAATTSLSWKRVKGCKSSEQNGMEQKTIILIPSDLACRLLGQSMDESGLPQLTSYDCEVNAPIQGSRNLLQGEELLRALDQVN
Sequence of Transcription factor Sp1 (Homo sapiens) (P08047 whole entry, looked up): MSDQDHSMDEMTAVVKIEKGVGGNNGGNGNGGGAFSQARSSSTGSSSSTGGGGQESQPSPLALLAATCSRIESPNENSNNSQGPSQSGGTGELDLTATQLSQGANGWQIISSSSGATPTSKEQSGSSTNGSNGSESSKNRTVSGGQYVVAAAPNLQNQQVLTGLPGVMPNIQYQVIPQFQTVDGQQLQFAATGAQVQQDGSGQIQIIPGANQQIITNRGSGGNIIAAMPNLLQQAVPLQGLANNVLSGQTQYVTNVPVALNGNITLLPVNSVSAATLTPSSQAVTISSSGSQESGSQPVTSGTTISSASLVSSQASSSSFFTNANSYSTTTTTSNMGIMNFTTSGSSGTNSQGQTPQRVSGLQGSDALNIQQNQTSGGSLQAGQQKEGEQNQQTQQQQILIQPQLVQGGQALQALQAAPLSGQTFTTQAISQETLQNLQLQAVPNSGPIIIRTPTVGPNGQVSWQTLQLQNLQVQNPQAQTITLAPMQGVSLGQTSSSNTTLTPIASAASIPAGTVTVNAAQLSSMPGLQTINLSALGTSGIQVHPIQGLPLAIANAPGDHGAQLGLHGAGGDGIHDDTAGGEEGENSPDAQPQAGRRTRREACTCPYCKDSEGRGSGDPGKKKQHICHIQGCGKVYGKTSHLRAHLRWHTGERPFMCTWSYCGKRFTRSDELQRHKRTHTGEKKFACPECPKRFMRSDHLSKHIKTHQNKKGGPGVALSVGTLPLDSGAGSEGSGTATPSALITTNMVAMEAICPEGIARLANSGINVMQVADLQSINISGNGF
Sequence of Hepatocyte nuclear factor 6 (Homo sapiens) (Q9UBC0 whole entry, looked up): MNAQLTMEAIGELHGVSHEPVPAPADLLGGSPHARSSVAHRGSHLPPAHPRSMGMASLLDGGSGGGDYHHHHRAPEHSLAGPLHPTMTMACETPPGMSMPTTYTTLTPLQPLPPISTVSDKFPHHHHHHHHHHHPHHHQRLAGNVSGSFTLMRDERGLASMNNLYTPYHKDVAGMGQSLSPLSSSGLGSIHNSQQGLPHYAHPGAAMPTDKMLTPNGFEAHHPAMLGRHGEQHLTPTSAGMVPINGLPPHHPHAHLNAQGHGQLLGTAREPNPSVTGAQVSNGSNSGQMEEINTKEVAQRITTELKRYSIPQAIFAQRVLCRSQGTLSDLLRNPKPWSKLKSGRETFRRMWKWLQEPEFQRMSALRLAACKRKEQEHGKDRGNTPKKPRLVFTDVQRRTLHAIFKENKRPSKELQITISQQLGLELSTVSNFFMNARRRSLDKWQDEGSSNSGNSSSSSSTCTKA
Sequence of Paired box protein Pax-6 (Homo sapiens) (P26367 whole entry, looked up): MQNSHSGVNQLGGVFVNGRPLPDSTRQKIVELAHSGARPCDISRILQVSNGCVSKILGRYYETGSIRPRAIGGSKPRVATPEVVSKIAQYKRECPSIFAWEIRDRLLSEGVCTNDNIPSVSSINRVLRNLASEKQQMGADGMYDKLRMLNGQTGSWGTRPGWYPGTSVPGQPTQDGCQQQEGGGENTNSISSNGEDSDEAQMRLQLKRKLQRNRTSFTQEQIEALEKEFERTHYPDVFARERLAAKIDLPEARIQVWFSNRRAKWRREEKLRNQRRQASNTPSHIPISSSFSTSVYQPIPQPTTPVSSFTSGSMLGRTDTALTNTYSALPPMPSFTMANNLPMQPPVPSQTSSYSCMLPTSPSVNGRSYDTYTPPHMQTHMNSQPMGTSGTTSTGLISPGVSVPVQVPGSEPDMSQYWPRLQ
Sequence of Signal transducer and activator of transcription 3 (Homo sapiens) (P40763 whole entry, looked up): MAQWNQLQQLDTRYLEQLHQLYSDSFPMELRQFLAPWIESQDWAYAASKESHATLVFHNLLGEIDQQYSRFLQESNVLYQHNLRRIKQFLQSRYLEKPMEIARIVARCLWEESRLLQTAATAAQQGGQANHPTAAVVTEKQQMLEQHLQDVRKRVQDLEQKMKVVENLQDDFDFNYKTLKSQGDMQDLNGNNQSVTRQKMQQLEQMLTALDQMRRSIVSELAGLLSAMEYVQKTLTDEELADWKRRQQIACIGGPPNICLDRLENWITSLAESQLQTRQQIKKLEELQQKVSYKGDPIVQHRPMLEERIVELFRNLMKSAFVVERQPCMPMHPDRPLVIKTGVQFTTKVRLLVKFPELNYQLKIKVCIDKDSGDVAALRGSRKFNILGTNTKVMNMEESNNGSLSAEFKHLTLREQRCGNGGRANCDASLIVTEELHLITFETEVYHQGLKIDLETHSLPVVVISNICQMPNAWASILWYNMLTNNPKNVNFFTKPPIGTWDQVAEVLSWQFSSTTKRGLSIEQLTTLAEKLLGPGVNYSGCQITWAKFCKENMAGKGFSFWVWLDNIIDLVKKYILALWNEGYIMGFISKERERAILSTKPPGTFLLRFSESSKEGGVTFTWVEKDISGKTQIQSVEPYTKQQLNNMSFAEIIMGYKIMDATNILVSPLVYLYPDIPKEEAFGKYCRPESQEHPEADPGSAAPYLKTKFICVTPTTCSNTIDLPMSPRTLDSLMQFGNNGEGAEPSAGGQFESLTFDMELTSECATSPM
Sequence of Heat shock factor protein 1 (Homo sapiens) (Q00613 whole entry, looked up, the tested form may be a part): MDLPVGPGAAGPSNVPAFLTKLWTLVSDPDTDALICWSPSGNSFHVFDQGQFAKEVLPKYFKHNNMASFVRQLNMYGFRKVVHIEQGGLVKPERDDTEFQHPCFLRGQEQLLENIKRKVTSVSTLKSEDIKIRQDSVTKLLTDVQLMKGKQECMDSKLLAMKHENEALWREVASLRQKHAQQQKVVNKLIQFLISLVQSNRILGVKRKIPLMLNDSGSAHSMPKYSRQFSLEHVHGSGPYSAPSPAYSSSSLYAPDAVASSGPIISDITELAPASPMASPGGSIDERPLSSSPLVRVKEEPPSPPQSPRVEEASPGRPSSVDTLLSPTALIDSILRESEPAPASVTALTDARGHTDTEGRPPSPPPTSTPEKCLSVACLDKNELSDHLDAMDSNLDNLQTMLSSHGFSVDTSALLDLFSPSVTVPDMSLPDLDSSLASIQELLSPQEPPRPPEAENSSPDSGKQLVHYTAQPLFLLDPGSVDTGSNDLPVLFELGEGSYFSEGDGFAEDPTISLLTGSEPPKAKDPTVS

As to `CCCC(=O)c1ccccc1`, the outcome in [1], in assay [2], in assay [3], in assay [4], in assay [5] and in [6] was inactive. In addition, the result in [7], in [8], in assay [9], in assay [10], in [11] and in assay [12] was inactive. Also, in assay [13], the call was inactive.
As for `OCC(O)c1ccccc1` (stereo unspecified), the call in assay [2], in [14], in [15], in assay [3], in assay [16] and in assay [17] was inactive. Moreover, the result in [4], in [18], in assay [6], in assay [7], in assay [9] and in [10] was inactive. Further, the compound was classed as inactive in assay [11], in assay [12] and in [13].
Broadly, the AC50 is the concentration giving half of the maximal activity seen. On to `COc1ccc(N=Nc2cc(C)c(N=Nc3ccc(S(=O)(=O)O)cc3)cc2OC)cc1`, for which the compound was called inactive in assay [1], in [14], in assay [15], in assay [3], in [16] and in [4]. Also, the result in [5], in assay [19], in assay [8], in [12] and in assay [13] was inactive. For the same compound, the AC50 in assay [17] is 100 µM (active); in assay [18], 100 µM (active); in assay [6], 23.1 µM (active); in [7], 8.45 µM (active); in assay [9], 175 µM (active); in assay [10] it was 162 µM (active). Further, the AC50 in assay [11] is 162 µM (active).
Regarding `CCCCCCOC(=O)CCC`, the outcome in assay [2], in assay [14], in assay [15], in assay [3], in [16] and in [17] was inactive. Further, the result in assay [4], in assay [5], in [18], in assay [7], in assay [8] and in [9] was inactive. The compound was classed as inactive in assay [10], in assay [11], in assay [12] and in assay [13]. For the same compound, in assay [6], the half-maximal activity concentration (AC50) is 24.8 µM (active).
With `CCCOC(=O)c1c(Cl)c(Cl)c(Cl)c(Cl)c1C(=O)OCCC`, the outcome in [1], in assay [14], in assay [15], in [3], in [16] and in [17] was inactive. The result in assay [5], in assay [18], in assay [19], in assay [11], in [12] and in assay [13] was inactive. Also, the AC50 in assay [4] is 162 µM (active); in assay [6], 1.64 µM (active); in assay [9], 67.1 µM (active); in [10], 100 µM (active).
On to `CC1(C)CCC[C@]2(C)[C@H]3CCO[C@]3(C)CC[C@@H]12`, for which the result in assay [2], in assay [14], in assay [15], in assay [3], in assay [16] and in [4] was inactive. For the same compound, the outcome in assay [5], in [18], in assay [8], in assay [9], in [11] and in [12] was inactive. Also, the compound was classed as inactive in assay [13]. Moreover, the AC50 in assay [17] is 178 µM (active); in [6] it was 7.46 µM (active); in [7] it was 100 µM (active); in [10] it was 145 µM (active).
As for `CC1=CC[C@@]23C[C@@H]1C(C)(C)[C@@H]2CC[C@H]3C`, the result in [1], in [14], in assay [15], in assay [3], in assay [16] and in assay [4] was inactive. The result in [5], in [7], in [8], in assay [9], in [10] and in assay [11] was inactive. Moreover, the compound was classed as inactive in assay [12] and in [13]. The AC50 in [6] is 5.2 µM (active).
